USP8 inh: human USP8 deubiquitinase inhibition. AID 1645853. purified USP8, Ub-rhodamine cleavage fluorescence, 30 min. P40818. 4.2% of 47,000 active. inhibition, % at 20 µM
USP7 inh: human USP7 deubiquitinase inhibition | Q93009 | purified USP7, Ub-rhodamine cleavage fluorescence | inhibition, % at 20 µM | 0.3% of 47,000 active
USP10 inh: inhibitors of human USP10 deubiquitinase; Q14694; purified USP10, Ub-rhodamine fluorescence, 60 min; inhibition, % at 20 µM; 1.1% of 47,000 active
OTUD3 inh: inhibitors of human OTUD3 deubiquitinase; 0.7% of 47,000 active; inhibition, % at 25 µM; Q5T2D3; purified OTUD3, Ub-rhodamine fluorescence, 2 h
Target sequence (Q5T2D3 whole entry, looked up): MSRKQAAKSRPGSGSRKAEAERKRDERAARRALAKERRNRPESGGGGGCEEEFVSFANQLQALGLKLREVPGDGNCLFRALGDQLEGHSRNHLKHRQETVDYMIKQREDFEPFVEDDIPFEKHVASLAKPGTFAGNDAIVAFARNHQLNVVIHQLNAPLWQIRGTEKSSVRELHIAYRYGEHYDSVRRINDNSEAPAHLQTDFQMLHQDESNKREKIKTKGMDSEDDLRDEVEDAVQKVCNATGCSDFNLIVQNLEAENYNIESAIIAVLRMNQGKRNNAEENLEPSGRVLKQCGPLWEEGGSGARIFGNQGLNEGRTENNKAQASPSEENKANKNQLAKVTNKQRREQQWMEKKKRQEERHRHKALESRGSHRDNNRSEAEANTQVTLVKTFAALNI
UCHL1 block: inhibitors of human UCHL1 deubiquitinase. inhibition, % at 20 µM. P09936. purified UCHL1, Ub-rhodamine cleavage fluorescence. 0.2% of 47,000 active
Numbers stand for hits; – = inactive; · = not tested or not shown. A selection: hits, their analogues and other compounds. The true share with any hit is near 5%. Cut-off read from the data, not from the text of the source: active = inhibition above about 30%; inactive = the rest.

SMILES	USP8 inh	USP7 inh	USP10 inh	OTUD3 inh	UCHL1 block
O=C(Nc1cccc2ccccc12)C1CCCN(S(=O)(=O)Cc2ccccc2)C1 (stereo not drawn)	31.8	–	–	–	–
COc1ccc(CCC(=O)Nc2ccc3c(c2)Sc2ccccc2C(=O)N3C)cc1	–	–	–	–	–
O=C(Cc1ccc(-n2c(=O)c3ccccc3n(Cc3cc(=O)n4ccccc4n3)c2=O)cc1)NCCc1ccccc1	48.6	–	–	–	–
Cc1cc(=O)[nH]c(SCC(=O)c2cc(C)n(CCC3=CCCCC3)c2C)c1C#N	49	–	45	–	–
CCCn1cnc2cc(-c3noc(CNC(=O)c4cccs4)n3)ccc21	33	–	–	–	–
Cc1ccc(-n2c(=O)[nH]c3c(C(N)=O)nc(-c4cccnc4)nc32)cc1	–	–	–	31.5	–
Cc1ccc2c(c1)-c1c(c(C(=O)NCCCN3CCN(C)CC3)nn1C)CS2	–	–	–	–	–
COC(=O)C(NC(=O)CCc1nnc2ccc(N3CCN(c4cccc(OC)c4)CC3)nn12)C(C)C (stereo not drawn)	34.0	–	–	–	–
Cc1ccc(O)c(-c2cc(C(=O)Nc3ccccc3Cl)[nH]n2)c1	–	–	–	–	–
Cc1cc(NC(=O)Cn2cccc2-c2nc(-c3ccc(F)cc3)no2)n[nH]1	–	–	–	–	–
Cc1ccc(-c2ncc(NC(=O)C3CCC3)cn2)cc1	33	–	–	–	–
COc1ccc(NC(=O)C(C)n2nc(-c3ccccc3)c3cc(Cl)ccc32)cc1 (stereo not drawn)	–	–	–	–	–
COc1ccc(Cl)cc1C(=O)NNC(=O)c1cc(-c2ccccc2)n[nH]1	85	–	40	–	–
COc1ccc(OC)c(NC(C)C)c1	–	–	–	–	–
CS(=O)(=O)NC1CCCN(C(=O)Nc2cccc3ccccc23)C1 (stereo not drawn)	93.1	–	–	–	–
O=C1CC(C(=O)Nc2ccccc2F)n2c(nc3ccccc32)N1 (stereo not drawn)	39	–	–	–	–
CCn1cc2c(n1)c(=O)n(Cc1ccccc1)c(=O)n2CC(=O)NCc1ccc(C)cc1	60.5	–	–	34.7	–
O=C(Oc1ccc(-n2cnnn2)cc1)c1ccccc1Br	45	–	–	–	–
CC(C)n1ccc(-c2cc(C(=O)N3CCN(C)CC3)c3ccccn23)n1	–	–	–	–	–
Cc1cn[nH]c1CC1CCCN(C(=O)c2ccc(-n3cccn3)nc2)C1 (stereo not drawn)	–	–	–	–	–
Cc1ccc2c(NCc3ccc4c(c3)OCO4)c(-c3nc(C)no3)cnc2n1	60.7	–	–	–	–
O=C(c1ccco1)N1CCC2(CC1)CC1(CO2)Nc2ccccc2-n2cccc21 (stereo not drawn)	67.5	–	–	–	–
COc1ccc(Cl)c(NC(=O)C2CC(=O)Nc3cc(C)nn32)c1 (stereo not drawn)	–	–	–	–	–
Cc1nc2cc(-c3noc(/C=C/c4ccccc4)n3)ccc2n(C)c1=O	–	–	–	–	–
Cc1nn(-c2ccccc2)c2c1N=C1C(Cl)=CC(Cl)=CN1C21C(=O)Nc2ccccc21 (stereo not drawn)	94	65	–	–	–
SMILES	USP8 inh	USP7 inh	USP10 inh	OTUD3 inh	UCHL1 block
CCCn1cc(C(=O)N2CCC3(CC2)CC2(CO3)Nc3ccccc3-n3cccc32)c(C)n1 (stereo not drawn)	93.9	–	–	–	–
CC1(C)CC[C@]2(C(=O)O)CC[C@]3(C)C(=CCC4[C@@]5(C)CC[C@H](O)[C@@](C)(CO)C5CC[C@]43C)[C@@H]2C1 (stereo partly drawn)	–	–	–	80.7	–
CCC(C)[C@H](NC(=O)[C@H](C(C)C)N1C(=O)N2CCc3c([nH]c4ccccc34)[C@@]2(C)C1=O)C(=O)NC1CCCC1 (stereo partly drawn)	–	–	–	–	–
CCOc1ccc(NC(=O)COc2ccccc2OC)c2cccnc12	32.8	–	–	–	–
Clc1ccc(-c2cc3n(c2)CCc2cc4c(cc2-3)OCO4)cc1	70.3	–	–	–	–
OCCCN1C[C@H](Oc2ccccn2)[C@H]2C[C@@H]1Cc1c2[nH]c2ccccc12	–	–	–	–	–
Cc1cc(C(=O)N2CCCCC2)c2c(=O)n(Cc3ccc4nonc4c3)c(=O)n(C)c2n1	43	–	–	–	–
O=C(O)C1CCN(Cc2c(-c3ccco3)nc3ccccn23)CC1	–	–	–	–	–
O=C(c1ccc(Cl)cc1)[C@@H]1[C@H](C(=O)OC(c2ccccc2)c2ccccc2)N2c3ccccc3C=CC2[C@@]12C(=O)Nc1ccccc12 (stereo partly drawn)	52	–	–	–	–
CCn1c(-c2nnc(SCC(=O)NCCc3nc4ccccc4[nH]3)o2)cc2ccccc21	–	46	–	–	–
CCn1cc2c(n1)c(=O)n(Cc1ccc(C)cc1)c(=O)n2CC(=O)Nc1ccc(F)cc1	–	–	–	–	–
Cc1cccc(NC(=O)c2ccc(C)c(C)c2)c1	–	–	–	–	–
Cc1c(C(=O)N2CCCCC2)cnn1-c1ncccc1-c1nc(C2CC2)no1	–	–	–	–	–
O=C(c1ccncc1)N1CCC2(CC1)CC1(CO2)Nc2ccccc2-n2cccc21 (stereo not drawn)	71.0	–	–	–	–
Cc1c(Cl)cccc1NC(=O)c1ccc(CN2CCc3ccccc3C2)cc1	–	–	–	–	–
COc1cccc(-c2cc(C(=O)N3CCN(CCOc4ccc(Cl)cc4)CC3)[nH]n2)c1	–	–	–	–	–
COc1ccccc1C1CNCCN1Cc1scnc1C (stereo not drawn)	–	–	–	–	–
O=C(Nc1cnc(-c2ccc(F)cc2)nc1)C1CCC1	–	–	–	–	–
Cc1ccc(Nc2nc(NCCN3CCOCC3)nc3c2cnn3C)cc1C	–	–	–	–	–
O=C(Nc1ccc(F)cc1)c1ccc(-c2ccc(N3CCCC3)nn2)cc1	49.1	–	–	–	–
COc1ccccc1NC(=O)c1nc(-c2cn(-c3cccc(F)c3)nn2)no1	96	–	42	–	–
O=C(Nc1ccccc1)c1nc(-c2cn(Cc3ccc(F)cc3)nn2)no1	–	–	–	–	–
COC(=O)COc1ccc(/C=N/NC(=O)c2ccc(CN3CCc4ccccc4C3)cc2)cc1	36	–	–	–	–
CCCCCCCCCCCCCCCc1cc(O)cc(O)c1C(=O)O	–	–	62.6	36.3	–
CCOC(=O)Cc1nc2ccccc2n(CC2CC2)c1=O	–	–	–	–	–
SMILES	USP8 inh	USP7 inh	USP10 inh	OTUD3 inh	UCHL1 block
Cc1ccc(-n2c(=O)[nH]c3c(C(N)=O)nc(-c4ccccn4)nc32)cc1	–	–	–	–	–
Cc1nc(Nc2ccc(Cl)cn2)sc1C(=O)NC1CCCC1	30.7	–	–	–	–
O=C(COC(=O)c1ccc(NS(=O)(=O)c2ccc(F)c(F)c2)cc1)Nc1ccc(OCc2ccccc2)cc1	–	–	53	–	–
CCOC(=O)C1CCCN(C(=O)C(=O)c2cn(CC(=O)N3CCCCC3)c3ccccc23)C1 (stereo not drawn)	80	–	–	–	–
O=C(CSc1ncccc1C(=O)Nc1ccnn1Cc1cccnc1)Nc1ccc2c(c1)OCO2	45	–	–	–	–
O=C(NCc1ccc(-c2nc3ncccc3o2)cc1)c1ccccc1	32	–	–	–	–

Screens as filed in PubChem BioAssay.
